# Compounds with a hit are over-represented: about 0.26% of the library has one in this group of screens.
# Epigenetic reg – Quantitative High-Throughput Screen for Regulators of Epigenetic Control | AID 1865, 2009 | 0.2% of 280,000 active | Potency, µM (doses to about 53.9 µM), inactives show at the highest dose GFP activation, hits mostly activators | murine LDR cells, GFP reporter derepression, 30 h; active = well fitted activation curve with a large enough effect; inconclusive = small, poorly fitted or top-dose-only effect; also: potency is read from the fitted curve at half-maximal effect; % of control where 0% means no effect; nearly all actives have a fitted effect of over 60% in size
#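 In this reporter-derepression format, murine cells bearing a silenced integrated CMV-GFP locus incubate with test compound (30 h, 37 C), then are washed and imaged; fluorescent objects of 20–120 um count as induced cells.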
# Menin-MLL FL inh – qHTS Assay for Inhibitors Targeting the Menin-MLL Interaction in MLL Related Leukemias: Competition With Fluorescein Labeled MLL-derived Peptide | Fluorescence polarization, fluorescein-MLL peptide displacement from menin | FP activity change, % at 61.4 µM | 290,000 tested, under 10 active | AID 1766, 2009; active = well fitted curve in the direction sought with a large enough effect in the polarisation, not every such curve was filed as active; inconclusive = small, poorly fitted or top-dose-only effect, or effect the other way, or a change in a side signal; inactive = no such curve, though single readings can be large or run the other way; the % refers to the polarisation; also: % of control where 0% means no effect
# Menin-MLL TR inh – qHTS Assay for Inhibitors Targeting the Menin-MLL Interaction in MLL Related Leukemias: Competition With Texas Red Labeled MLL-derived Mutant Peptide; Menin + Texas Red MLL mutant peptide, fluorescence polarization; Potency, µM (series often up to 61.6 µM), inactives show at the top dose FP activity change, negative = inhibition, most hits filed as inhibitors; 0.23% of 270,000 active; AID 1768, 2009; active = well fitted inhibition curve with a large enough effect in the polarisation, with a control signal flat, not every such curve was filed as active; inconclusive = small, poorly fitted or top-dose-only effect, or effect the other way, or a change in a side signal; inactive = no such curve, though single readings can be large or run the other way; the % refers to the polarisation; also: potency is read from the fitted curve at half-maximal effect; % of control where 0% means no effect
# MLL CXXC-DNA inh – qHTS Fluorescence Polarization Assay for Inhibitors of MLL CXXC domain - DNA interaction | Potency, µM (top dose mostly 115 µM), without a hit: at the top dose activity change, negative = inhibition, actives largely listed as inhibitors | MLL-CXXC / FITC-HOXA9 DNA fluorescence polarization | 0.037% of 290,000 active; active = well fitted inhibition curve with a large enough effect in the polarisation, with a control signal flat, not every such curve was filed as active; inconclusive = small, poorly fitted or top-dose-only effect, or effect the other way, or a change in a side signal; inactive = no such curve, though single readings can be large or run the other way; the % refers to the polarisation; also: potency is read from the fitted curve at half-maximal effect
#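 Fluorescence polarization: 7 uM MLL-CXXC (stock) preincubated 5 min with compounds, then 50 nM fluorescein-HOX-A9 DNA (stock) added; 30 min ambient. Buffer 50 mM Tris-HCl pH 7.5, 50 mM NaCl, 1 mM DTT, 0.05% BSA.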
# LMNA splice mod – qHTS Assay for Modulators of Lamin A Splicing. HeLa LMNA splicing GFP/RFP minigene ratio, 48 h. Potency, µM (series often up to 46.1 µM), inactives show at the highest dose ratio change, negative = inhibition, hits mostly inhibitors. 0.01% of 200,000 active; active = well fitted inhibition curve with a large enough effect in the signal ratio, with a control signal flat, not every such curve was filed as active; inconclusive = small, poorly fitted or top-dose-only effect, or effect the other way, or a change in a side signal; the % refers to the signal ratio; also: potency is read from the fitted curve at half-maximal effect; % is scaled to controls: 0 for no effect and ±100 for the full control effect
#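 Read-out is the ratio of GFP to DsRed2 object intensity, acquired by 488 nm laser-scanning cytometry on HeLa lamin A-EGFP minigene reporter cells. Compound incubation 48 hrs at 37 °C in Opti-MEM with 2% FBS; DMSO 0.5% final.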
# * = called active by the depositor; ? = inconclusive; nt = no result shown; [ ] = another dose, or the depositor's remark.
SMILES,Epigenetic reg,Menin-MLL FL inh,Menin-MLL TR inh,MLL CXXC-DNA inh,LMNA splice mod
CC1C/C(=C/c2cccn2C)C(=O)/C(=C/c2cccn2C)C1 (stereo not drawn),11.2µM*,?,-9.2%,?,?
Cc1ccc(Nc2nc(Nc3ccc(C)cc3)nc(SC3=NCCS3)n2)cc1,-5.4%,1.2,39.8µM*,19.7%,?
Cc1cc(C)c2nc(SCC(=O)N3CC(=O)Nc4ccccc43)c(C#N)cc2c1,10µM*,?,-5.3%,50.0%,?
CC1=NN(c2cccc(F)c2)C(=O)/C1=C/c1ccc(N(C)C)cc1,nt,-14.1,22.4µM*,?,nt
CC[C@H](C)[C@H](N)C(=O)N[C@@H](CC(N)=O)C(=O)N1CCC[C@H]1C(=O)N[C@H](C(=O)N[C@@H](Cc1ccc(O)cc1)C(=O)N[C@@H](CCCN=C(N)N)C(=O)N[C@@H](CC(C)C)C(=O)N[C@@H](CCCN=C(N)N)C(=O)N[C@@H](Cc1ccc(O)cc1)C(N)=O)[C@@H](C)CC,nt,4.3,5.4%,nt,nt
CC1=CC(=C(c2ccc(N)cc2)c2ccc(N)cc2)C=CC1=N,nt,4.5,?,2.7%,nt
c1ncc(CCCC2CCNCC2)[nH]1,nt,-2.7,10.7%,nt,nt
COc1ccc(C(=O)c2sc3nc(-c4ccc(OC)cc4)ccc3c2N)cc1,16.0%,?,?,36.1%,-13.0%
COc1cccc(/C=C2/C(=O)NN(c3ccccc3)C2=O)c1,nt,-3.6,-0.1%,-3.4%,nt
COc1ccc(C(=O)c2sc3nc(-c4ccc(C)cc4)cc(C(F)(F)F)c3c2N)cc1,1µM*,nt,nt,nt,nt
CN1CCN(C2=CC3=CC(=C(C#N)C#N)CCC3CC2)CC1 (stereo not drawn),?,?,-1.9%,?,nt
CCOC(=O)C1=C(CSc2nc(-c3ccccc3)ccc2C#N)OC(N)=C(C#N)C1c1ccc(OC)cc1 (stereo not drawn),2.3%,?,14.1µM*,39.8%,-5.1%
CCCn1nc(NC(=O)c2cccc(Cl)c2)c2cc3cccc(C)c3nc21,15.8µM*,nt,nt,nt,nt
COc1cc(OC)cc(C2=Nn3c(nnc3-c3ccccc3OC)SC2)c1,nt,?,-0.3%,nt,nt
CCOC(=O)CN1C(=O)N[C@@H](c2cccc(C(F)(F)F)c2)[C@H](C(=O)OC)[C@H]1C,nt,-1.7[11.7 µM],3.0%[11.7 µM],nt,?
CC(=O)CC1OC(=O)C(Br)=C1NCc1ccccc1 (stereo not drawn),7.94µM*,7.5,-8.7%,1.7%,?
CC1(C)C(=O)NC2=C1C(=O)C(=O)c1ccccc12,0.8%,?,?,nt,nt
C=CCc1cccc(/C=N/NC(=O)CN2CCN(Cc3ccccc3)CC2)c1O,nt,?,-7.1%,nt,nt
C=CC1=C2C=C(C3CC3)N(CCN3CCOCC3)C=C2C(=O)C(C)(OC(=O)c2ccco2)C1=O (stereo not drawn),nt,?,-3.0%[11.7 µM],nt,11.0%[9.22 µM]
CCC(=Nc1ccc(N)cc1)C1=C(O)C(C(=O)OC)C(C)(C)CC1=O (stereo not drawn),?,?,31.6µM*,3.3%,21.7%
CSCC[C@H](NC(=O)[C@H](CC(C)C)NC(=O)[C@H](CO)NC(=O)[C@H](CCC(=O)O)NC(=O)[C@H](CC(C)C)NC(=O)[C@H](Cc1ccc(O)cc1)NC(=O)[C@H](CCCCN)NC(=O)[C@H](CCCCN)NC(=O)[C@H](C)NC(=O)[C@H](CO)NC(=O)[C@H](CC(C)C)NC(=O)[C@H](CCC(N)=O)NC(=O)CNC(=O)[C@H](CC(C)C)NC(=O)[C@H](CC(C)C)NC(=O)[C@H](CCCCN)NC(=O)[C@H](CO)NC(=O)[C@H](Cc1ccccc1)NC(=O)[C@H](CC(=O)O)NC(=O)[C@H](CO)NC(=O)[C@@H](NC(=O)[C@H](Cc1ccccc1)NC(=O)[C@@H](NC(=O)CNC(=O)[C@H](CC(=O)O)NC(=O)[C@H](C)NC(=O)[C@@H](N)Cc1cnc[nH]1)C(C)C)[C@@H](C)O)C(N)=O,nt,3.6,-2.8%,nt,nt
CCOC(=O)c1c(C)oc2c1c(C=NCc1ccccn1)c(O)c1ccccc12,?,?,3.55µM*,-12.9%,?
CCCCC(=Nc1ccc(N)cc1)C1=C(O)C(C(=O)OC)C(C)(C)CC1=O (stereo not drawn),3.0%,5.5,?,-3.3%,4.3%
CCn1c(O)c(/C=N/N=C/c2ccc(OC)cc2)c2cc(C3=NNC(=O)CC3)ccc21,7.08µM*,?,nt,?,nt

# Bioassay records (PubChem)
